Test results: PubChem BioAssay AID1460 (National Center for Advancing Translational Sciences (NCATS), 2008)
Among all 270,000 compounds or so, about 5,800 (2.1%) were called active. Roughly 16% stayed inconclusive and do not appear here. This is one part of a sample in which actives are shown more often than they occur. The call rests on the fitted dose curve; in most records, active means well fitted inhibition curve with a large enough effect; inconclusive means small, poorly fitted or top-dose-only effect; inactive means flat fitted curve, though single readings scatter.

target: Microtubule-associated protein tau (Homo sapiens) (UniProt P10636); test: qHTS for Inhibitors of Tau Fibril Formation, Thioflavin T Binding; settings: recombinant tau K18 P301L (four-repeat tau fragment), heparin-induced fibrillization, ThT fluorescence; series mostly up to 57.4 µM; activity, negative = inhibition: at the top concentration; further: nearly all actives have a fitted effect of over 55% in size
Sequence (P10636 561-689 P618L limits assumed): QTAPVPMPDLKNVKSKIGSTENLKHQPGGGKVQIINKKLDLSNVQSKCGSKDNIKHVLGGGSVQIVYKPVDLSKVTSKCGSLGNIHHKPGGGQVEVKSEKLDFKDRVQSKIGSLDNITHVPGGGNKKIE
How it was run: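 Heparin-induced (20 uM) aggregation of recombinant human K18 P301L tau, 15 uM unlabeled with 0.24 uM labeled, pH 7 acetate buffer, 6 hr at 37 C with compound. Fibrils quantified by 30 uM ThT fluorescence after 1 hr ambient incubation.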
On the % scale 0 is the no-effect control and ±100 the full control effect; potency means the concentration at half of the fitted maximal effect.

activity, negative = inhibition, inactive:
O=C(CSc1nc2c(c(=O)[nH]1)CN(Cc1ccc3c(c1)OCO3)CC2)Nc1cc(F)ccc1F -17.2%
CCCC(=O)Nc1ccc(C(=O)NCCCn2ccnc2)cc1 -11.2%
CC1(OC(=O)C2CCCC2)C(=O)C=C2C=C(c3ccc(C#N)cc3)OC=C2C1=O (stereo not given) -0.0683%
O=C(COc1ccc(Cl)cc1)Nc1ccccc1OCc1cc(=O)n2ccccc2n1 -6.08%
CCOC(=O)C1=C(O)CSC1=Nc1cccc(Cl)c1 -2.64%
CCCCN(CC)CCCNC(=O)c1nn(C)c2c1CS(=O)(=O)c1ccccc1-2 2.42%
CCOC(=O)Cn1c(=O)n(-c2ccccc2OC)c2nc(-c3cccc(F)c3)nc(C(N)=O)c21 -5.02%
N#Cc1c2c(c(-c3ccccc3)[nH]c1=O)CCCC2 -3.54%
COc1ccc(NC(=O)CCNS(=O)(=O)c2ccc3c(c2)CCCC(=O)N3)cc1Cl -6.94%
CCc1ccc(S(=O)(=O)n2ccnc2)cc1 13%
Cc1ccc(Nc2c(-c3ccc(C)s3)nc3ccccn23)cc1 -17.4%
Cc1ccc2c(=O)c(C(=O)c3ccc(Cl)cc3)cn(CC(=O)NC3CCCCC3)c2n1 -11.7%
CCNC(=O)N1c2ccccc2Sc2ccccc21 -0.283%
Cc1ccc(S(=O)(=O)c2c(Nc3cccc(Cl)c3)sc(C(=O)c3ccc4c(c3)OCO4)c2N)cc1 -3.94%
O=C(Cc1ccc(F)cc1)N/N=C/c1ccc2c(c1)OCO2 6.78%
Cc1ccc(Cl)cc1N1CCN(C(=O)c2cn(C)c3ccc(S(=O)(=O)N(C)C4CCCCC4)cc3c2=O)CC1 -2.4%
CSc1ccc(C2C(C(=O)Nc3ccccc3)=C(C)Nc3nc4ccccc4n32)cc1 (stereo not given) 17.8%
Cc1nn(-c2ccc(N3CCCCC3)nn2)c(C)c1CCC(=O)NCc1ccccc1F -4.06%
COc1ccc(NC(=O)N2CCCn3nc(C)cc32)cc1OC -3.7%
Cc1cccc(C(=O)Nc2nnc(Cc3c[nH]c4ccccc34)s2)c1 -17.2%
COc1ccc(/C=C2\SC(=S)N(CC(=O)NNC(=O)c3ccncc3)C2=O)cc1 -17.1%
CCCS(=O)(=O)N1CCC(n2c(C(F)(F)F)nc3cccnc32)CC1 -15.8%
COc1cccc(Cn2c(CNS(=O)(=O)c3ccc(Cl)s3)nc3cccnc32)c1 -11.9%
CCC(CC)C(=O)N1CCc2cc(OC)c(OC)cc2C1COc1ccc(F)cc1 (stereo not given) -2.69%
c1ccc(Nc2n[nH]nc2-c2ccccc2)cc1 -6.37%
COc1ccc(-c2csc(NC(=O)CCCc3cccs3)n2)cc1 -12.1%
O=C(Nc1ccccc1Br)c1cc(CN2CCCC2)on1 -4.74%
O=C(Nc1cccc(Cl)c1)c1csnn1 -9.63%
CNC(=O)c1ccc(-c2nc(CN3CCc4ccccc43)c(C)o2)cc1 -12.5%
COc1ccc2nc(NC(=O)c3ccc(Br)s3)sc2c1 -9.29%
Cc1ccc(NC(=O)Nc2ccccc2)c(Br)c1 0.764%
Cc1ccnc(Nc2nc3ccccc3s2)n1 -16%
O=C(NCCCc1ccccc1)c1ccc2c(c1)sc1nc(-c3ccc(F)cc3)cn12 -2.4%
Cc1cc2c(cc1S(=O)(=O)CCC(=O)Nc1ccc(OC(F)(F)F)cc1)OCC(=O)N2 -7.52%
COc1ccccc1N1CCN(C(=O)C2CCN(S(=O)(=O)c3c(C)noc3/C=C/c3ccc(C)cc3)CC2)CC1 -5.26%
N#Cc1ccccc1Cn1cnc2nc3c(cc2c1=O)CCCC3 6.09%
Cc1cccc(S(=O)(=O)CC(=O)Nc2nc(-c3ccccc3)cs2)c1 -17.8%
CCOC(=O)c1csc(NC(=O)Nc2cccc(OC)c2)n1 3.55%
O=c1[nH]c2c(c(=O)n1Cc1ccccc1)CCC2 -1.52%
COc1ccc(S(=O)(=O)NCc2cccn2Cc2cccc(C)c2)cc1 10.6%
CCc1ccc(Sc2cc(C(=O)NCCCOC(C)C)c3ccccc3n2)cc1 -15.9%
CCC(=O)N1c2ccccc2CC1C(=O)N1CCN(c2ccccc2F)CC1 (stereo not given) 12%
CCc1ccccc1NC(=O)Cn1c(=O)n(CC2CCC(C(=O)NCCc3ccccc3)CC2)c(=O)c2ccccc21 (stereo not given) -5.1%
CCOC(=O)c1[nH]c(C)c(CCC(=O)NCc2ccccc2C)c1C 4.91%
Cc1ccc(C(=O)CC2(O)C(=O)N(CCc3ccccc3)c3ccc(Br)cc32)cc1 (stereo not given) -9.21%
COCCn1c(C)cc(C2=NNC(=Nc3ccc(F)cc3)SC2)c1C -6.48%
CCc1nnc2c3ccccc3nc(N3CCN(c4ccc(C)cc4C)CC3)n12 -13.5%
O=C(c1ccc(Br)cc1)N(Cc1cccs1)c1ccc(F)cc1 -14%
CCc1ccc(NC(=O)CCCc2nnc3n(CCCOC)c(=O)c4sccc4n23)cc1 -2.94%
O=C(c1ccc(Cl)c([N+](=O)[O-])c1)N1CCN(c2ccccc2)CC1 4.34%
CCOC(=O)N1CCN(CC(=O)Nc2cc(C)nn2-c2nc3ccccc3s2)CC1 -20.1%
CCCCOc1ccc(Cn2c(=O)oc3ccc(C)cc32)cc1OC -3.17%
O=C(NCc1cccnc1)C(=O)Nc1nc(-c2ccccc2)cs1 -2.55%
CC(CC(=O)O)C(=O)c1ccc(Cl)c([N+](=O)[O-])c1 (stereo not given) -0.522%
CC1=C(c2ccc(C)c(C)c2)S(=O)(=O)NC1=NCc1ccccc1Cl -5.79%
COC(=O)c1cc(NC(=O)c2cnc(SC)nc2-c2ccccc2)cc(C(=O)OC)c1 -2.89%
O=C(CSC1=NCCS1)Nc1nc(-c2ccccc2)cs1 -21.2%
O=C(Nn1c(-c2ccccc2)nc2ccccc2c1=O)c1ccc([N+](=O)[O-])cc1 -9.95%
COC(=O)N/N=C/c1ccc(-c2ccc(Cl)c(Cl)c2)o1 10.7%
CC(C)(C)c1ccc(C(=O)NCC(c2ccco2)S(=O)(=O)c2ccc(F)cc2)cc1 (stereo not given) -13.2%
COc1ccc(-c2csc(NC(=O)COC(=O)c3ccc(Br)o3)n2)cc1 -9.91%
Cc1cc(C)c(NC(=O)CSc2nc3nccnc3c(=O)n2CCc2c[nH]c3ccccc23)c(C)c1 -9.71%
CCOc1ccc(C(NC(=O)c2cc(OC)c(OC)c(OC)c2)c2cc(Cl)c3cccnc3c2O)cc1 (stereo not given) 4.92%
CCn1cc(C(=O)NCCc2ccccc2)c(=O)c2cc(S(=O)(=O)N3CCCCCC3)ccc21 -5.17%
O=C(Nc1ccccc1Cl)N1CCC(CN2CCCCC2)CC1 0.774%
O=C(/C=C/Nc1ccccc1OC(F)(F)F)C(F)(F)F 12.2%
O=C(Nc1nnc(C2CC(=O)N(c3ccc(Cl)cc3)C2)s1)c1ccco1 (stereo not given) 8.55%
O=Cc1cn(Cc2ccccc2)nc1-c1cccnc1 -0.733%
CCOC(=O)c1cc(-c2ccccc2)n(-c2cccc(C(=O)Nc3cc(OC)cc(OC)c3)c2)c1C 2.87%
COc1ccc(N2CCN(C3CC(=O)N(c4ccc5c(c4)OCCO5)C3=O)CC2)cc1 (stereo not given) -18.6%
COc1ccccc1Cc1nc2ccccc2nc1SCC(=O)N1CCCc2ccccc21 -6.43%
Cc1cc(NC(=O)c2ccc(-c3ccc(Cl)cc3)o2)cc(-c2nc3ncccc3o2)c1O -20%
Cc1ccccc1CNC(=O)CSc1nnc(C)c2c(C)n(-c3ccccc3)nc12 -7.02%
COc1ccc(CNC(=O)COCc2cc(-c3cccs3)on2)cc1OC 3.85%
O=C(NC(=S)Nc1ccc(S(=O)(=O)N2CCOCC2)cc1)c1ccccc1[N+](=O)[O-] -0.152%
COc1ccc(S(=O)(=O)NCC(c2ccc(N(C)C)cc2)N2CCCC2)cc1 (stereo not given) 6.51%
CCOC(=O)c1ccc(NC(=O)Cn2cc(S(=O)(=O)Cc3ccccc3F)c3ccccc32)cc1 1.94%
Cc1oc2c(c1C(=O)Nc1ccc(F)c(F)c1)C1=NCCN1C=N2 -10.3%
COc1ccccc1OCCNC(=O)c1cc([N+](=O)[O-])cc([N+](=O)[O-])c1 1.4%
CC(C)NC(=O)C(=O)N/N=C/c1ccco1 -18.5%
c1ccc(-n2nnnc2N2CCOCC2)cc1 4.05%
Cc1ccccc1OCCSc1nc2ccc(NC(=O)c3ccco3)cc2s1 8.23%

Potency, active:
COC(=O)C1=C(C)NC2=C(C(=O)c3ccccc32)C1c1ccc(-c2ccc(C(=O)O)cc2)o1 (stereo not given) 8.91 µM
CN(C)c1ccc(N/C=C/C(=O)C(F)(F)F)cc1 10 µM
Cc1cccc(N=C2NN=C(c3c[nH]c4ccccc34)CS2)c1 2.82 µM
CCN(CC)c1ccc2oc(=O)c(C)nc2c1 7.94 µM
COc1ccc2c(c1)C(=C(C#N)C#N)C(=O)N2CCc1ccccc1 28.2 µM
Cc1ccc(NC(=O)c2c(NC(=O)CCC(=O)O)sc3c2CCCCC3)cc1 25.1 µM
O=C1c2ccccc2C2=Nc3ccccc3SC(c3ccccc3F)C12 (stereo not given) 7.94 µM
CS(=O)(=O)c1ccc2c(c1)SC1=NC(=O)/C(=C/c3ccco3)C(=N)N12 7.08 µM
O=C1CC(c2ccccc2)=NN1c1ccc([N+](=O)[O-])cc1 11.2 µM
CCCS(=O)(=O)c1ncc(Cl)c(C(=O)Nc2scc(-c3ccccc3)c2C(=O)OCC)n1 7.94 µM
C=CC(C1=CC(=O)C=CC1=O)c1ccc(O)cc1 (stereo not given) 28.2 µM
CCc1nc(-c2cc(S(=O)(=O)N3CCN(c4ccc(OC)cc4)CC3)ccc2OC)no1 28.2 µM
O=C(/C=C/c1ccc(Cl)c([N+](=O)[O-])c1)c1ccc(O)cc1 15.8 µM
CCOc1cc(C2C(C(=O)OC)=C(C)NC3=C2C(=O)c2ccccc23)ccc1O (stereo not given) 14.1 µM
Cc1cc(-c2n[nH]c(=S)n2/N=C/C(Br)=C/c2ccccc2)n[nH]1 12.6 µM
CSC1=N/C(=C\C=C\c2cccs2)C(=O)S1 14.1 µM
O=C1Nc2ccc(Br)cc2/C1=N/N=C/C1=C(N2CCOCC2)C(=C\c2ccccc2)/CC1 4.47 µM
Oc1ccc(CNc2ccccc2O)cc1 14.1 µM
